Assay results published in the supplement of paper PMC9694430.
Counter-ions that a name gives are not always drawn.

Experiments:
Test in all cases: thermal shift delta Tm vs DMSO control; higher = stronger stabilization (binding)
Details in all cases: 12.5 µM; protein concentration 2 µM
LOC_OS04G57630-cb004 = tested on: LOC_OS04G57630-cb004
Summary of the method: (§1)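 Thermal shift values come from differential scanning fluorimetry on purified rice kinase domains made in E. coli, with melting temperatures obtained from Boltzmann fits. Samples of 19.5 μl held 2 μM kinase, 100 mM potassium phosphate pH 7.5, 150 mM NaCl, 10% glycerol, 5 × SYPRO Orange and compound in DMSO, and were heated from 25°C to 95°C at 0.05°C/s. Each shift is a triplicate mean relative to the DMSO-only protein sample.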

LOC_OS05G07850-cb002 = tested on: LOC_OS05G07850-cb002
Summary of the method: as §1

LOC_OS05G16824-cb004 = tested on: LOC_OS05G16824-cb004
Summary of the method: as §1

LOC_OS05G28520-cb001 = tested on: LOC_OS05G28520-cb001
Summary of the method: as §1

LOC_OS05G30820-cb001 = tested on: LOC_OS05G30820-cb001
Summary of the method: as §1

LOC_OS05G43570-cb004 = tested on: LOC_OS05G43570-cb004
Summary of the method: as §1

LOC_OS06G16330-cb003 = tested on: LOC_OS06G16330-cb003
Sequence of LOC_OS06G16330-cb003 (as listed by the source): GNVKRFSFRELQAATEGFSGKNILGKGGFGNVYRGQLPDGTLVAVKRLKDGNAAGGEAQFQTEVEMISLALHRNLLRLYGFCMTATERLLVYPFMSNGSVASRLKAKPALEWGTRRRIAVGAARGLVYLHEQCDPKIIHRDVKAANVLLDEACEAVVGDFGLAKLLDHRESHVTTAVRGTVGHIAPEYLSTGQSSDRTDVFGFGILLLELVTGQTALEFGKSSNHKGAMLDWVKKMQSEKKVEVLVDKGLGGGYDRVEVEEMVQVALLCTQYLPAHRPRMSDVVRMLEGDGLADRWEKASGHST
Summary of the method: as §1

LOC_OS06G22820-cb001 = tested on: T1, LOC_OS06G22820-cb001
T1 sequence (whole entry): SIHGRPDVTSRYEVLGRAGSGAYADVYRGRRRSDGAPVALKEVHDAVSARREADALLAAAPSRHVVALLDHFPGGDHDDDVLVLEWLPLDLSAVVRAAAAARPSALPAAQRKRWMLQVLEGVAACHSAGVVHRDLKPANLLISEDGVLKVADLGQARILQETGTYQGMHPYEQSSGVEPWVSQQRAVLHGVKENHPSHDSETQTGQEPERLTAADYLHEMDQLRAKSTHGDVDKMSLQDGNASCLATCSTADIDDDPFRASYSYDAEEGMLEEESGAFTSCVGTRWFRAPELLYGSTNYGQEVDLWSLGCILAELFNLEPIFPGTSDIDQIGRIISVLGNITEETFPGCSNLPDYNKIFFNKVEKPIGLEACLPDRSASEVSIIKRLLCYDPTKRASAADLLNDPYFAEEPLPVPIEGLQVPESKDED
Summary of the method: as §1

LOC_OS07G06570-cb004 = tested on: LOC_OS07G06570-cb004
Summary of the method: as §1

LOC_OS07G07230-cb001 = tested on: LOC_OS07G07230-cb001
Summary of the method: as §1
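Note: purified Escherichia coli-expressed rice kinase domain construct.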

| Structure (SMILES) | thermal shift delta Tm (LOC_OS04G57630-cb004) [°C] | thermal shift delta Tm (LOC_OS05G07850-cb002) [°C] | thermal shift delta Tm (LOC_OS05G16824-cb004) [°C] | thermal shift delta Tm (LOC_OS05G28520-cb001) [°C] | thermal shift delta Tm (LOC_OS05G30820-cb001) [°C] | thermal shift delta Tm (LOC_OS05G43570-cb004) [°C] | thermal shift delta Tm (LOC_OS06G16330-cb003) [°C] | thermal shift delta Tm (LOC_OS06G22820-cb001) [°C] | thermal shift delta Tm (LOC_OS07G06570-cb004) [°C] | thermal shift delta Tm (LOC_OS07G07230-cb001) [°C] |
| --- | --- | --- | --- | --- | --- | --- | --- | --- | --- | --- |
| COc1ccc(S(=O)(=O)N(CCO)c2ccccc2CN(C)C/C=C/c2ccc(Cl)cc2)cc1 [KN-93 Phosphate] | 0.49 | 0.97 | 1.97 | 0.31 | 0.17 | 0.27 | -0.14 | 0.35 | 1.18 | 0.21 |
| FC(F)c1nc2ccccc2n1-c1nc(N2CCOCC2)nc(N2CCOCC2)n1 | 0.39 | 0.04 | 1.24 | 0.54 | 0.54 | 0.5 | 0.49 | 0.93 | 0.84 | 0.3 |
| O=C(Nc1cccc(Cl)c1)Nc1ncc(CCNc2ncnc3ccsc23)s1 [SNS-314 Mesylate] | 2.15 | 7.18 | 2.52 | 1.77 | 0.46 | 1.08 | 4.68 | 1.24 | 0.91 | -0.06 |
| COc1ccc(-c2ccc3c(N4CCOCC4)nc(N4C[C@@H](C)O[C@@H](C)C4)nc3n2)cc1CO | -0.55 | -0.78 | -3.16 | 0 | 0.48 | 0.2 | -0.25 | 0.14 | 0.51 | 0.35 |
| Nc1ccc(-c2ccc3ncc4ccc(=O)n(-c5cccc(C(F)(F)F)c5)c4c3c2)cn1 [Torin 2] | 0.09 | 9.25 | 2.46 | 0.76 | 0.48 | 0.35 | 2.11 | 0.56 | 1.44 | 0.3 |
| O=C(O)c1ccc(Nc2ncc3c(n2)-c2ccc(Cl)cc2C(c2c(F)cccc2F)=NC3)cc1 | -0.29 | 4.66 | -1.88 | 0.62 | 0.22 | 0.24 | -0.12 | 0.97 | 0.4 | 0.33 |
| C=CC(=O)Nc1cccc(Nc2nc(Nc3ccc(NC4CN(CCF)C4)cc3OC)ncc2C(F)(F)F)c1 | 0.41 | 6.71 | 1.25 | 0.72 | 0.43 | 0.24 | -0.88 | 0.16 | 1.07 | 0.62 |
| CCn1c(=O)c(-c2ccc(-c3cncs3)cc2Cl)cc2cnc(Nc3ccc(N4CCN(C)CC4)cc3)nc21 | 0.31 | 1.19 | 0.07 | 0.25 | 0.51 | 0.24 | -0.19 | 0.67 | 0.84 | 0.19 |
| CNCc1ccc(-c2cc(-c3nc(-c4ccc(S(=O)(=O)C(C)C)cc4)cnc3N)on2)cc1 | 0.75 | 6.99 | -0.05 | 0.89 | 0.64 | 0.33 | 0.7 | 0.87 | 1.23 | 0.32 |
